# Sampled rows, rich in hits. Any-hit rate of the full collection: about 6.2%.
# HCMV inh: qHTS Assay for inhibitors of the human cytomegalovirus (HCMV); HFF cells, HCMV-luciferase reporter, 72 h; stronger effect = lower value; activity change, negative = inhibition, % at 57.5 µM; hit rate 4.5% among 410,000; AID 1259415, 2018; in the data active means activity change below about -60%; inconclusive means no clear call, values can overlap the other calls; inactive means above about -39%
#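 Screen run at 2 compound doses on HFFs infected with reporter HCMV, MOI 1 PFU/cell. Luciferase activity from cell lysates at 72 h post infection gave inhibition relative to buffer-only and Salinomycin wells.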
# FMDV antiviral: High Throughput Screening for Foot and Mouth Disease Virus Antivirals; FMDV antiviral cell-based qHTS; Potency, µM (top dose mostly 57.9 µM), inactives show at the highest dose activity change, negative = inhibition, actives largely listed as inhibitors; hit rate 1.2% among 410,000; calls by dose curve; tested in HEK293T cells; further: read-out not given here; potency means the concentration at half of the fitted maximal effect; nearly all actives have a fitted effect of over 45% in size
# LASV entry inh: qHTS for Inhibitors of binding or entry into cells for Lassa Virus; Lassa virus pseudotype entry inhibition, cell reporter; Potency, µM (series often up to 37.9 µM), inactives show at the top dose activity change, negative = inhibition, usual class: inhibitors; hit rate 1.2% among 300,000; calls by dose curve; tested in HEK293 cells; further: potency means the concentration at half of the fitted maximal effect; nearly all actives have a fitted effect of over 50% in size
# MARV entry inh: qHTS for inhibitors of binding or entry into cells for Marburg Virus; Marburg virus pseudotyped entry inhibition, cell reporter; Potency, µM (titrated, usually from 37.8 µM), for the others: at the top dose activity change, negative = inhibition, hits mostly inhibitors; hit rate 1.8% among 300,000; AID 540276, 2011; calls by dose curve; tested in HEK293 cells; further: potency means the concentration at half of the fitted maximal effect
# * = called active by the depositor; ? = inconclusive; . = not tested or not shown; [ ] = another dose, or the depositor's remark. On the % scale 0 is the no-effect control and ±100 the full control effect.
SMILES,HCMV inh,FMDV antiviral,LASV entry inh,MARV entry inh
COc1ccc2c(c1)c(CC(=O)OCC(N)=O)c(C)n2C(=O)c1ccc(Cl)cc1,?,-22%,.,.
O=C(CCC(=O)N1CCN(c2ccc(O)cc2)CC1)c1cccs1,?,42%,.,.
COc1ccc(NC(=O)C2Cc3c(-c4ccco4)ccnc3O2)cc1OC (stereo unspecified),-73*,?,.,.
C/C(CCc1ccccc1)=N/NC(=O)C(=O)NC(C)c1ccccc1 (stereo unspecified),0,12%,.,3%[46.1 µM]
CCC(O)(c1ccc(OC)cc1)C(CN1CCOCC1)c1ccccc1 (stereo unspecified),?,-13%,.,.
Cc1nn(C)c(Oc2ccc(Cl)cc2)c1C(=O)Nc1ccc(F)cc1F,-60*,0%,1%,-20%
COc1ccc(-c2cc3nc(C)c(CCC(=O)N4CCN(c5cc(C)ccc5C)CC4)c(C)n3n2)c(OC)c1,2,28µM*,13%[46.1 µM],-2%[46.1 µM]
Cc1ccccc1S(=O)(=O)N1[C@@H](c2ccc(F)cc2)C(C(=O)O)=CC[C@H]1c1ccc(Cl)cc1,86,-15%,.,.
O=C(Nc1ccc(Cl)cc1)C1CCN(S(=O)(=O)c2ccc(Br)s2)CC1,-96*,?,?,-15%[46.1 µM]
CCOC(=O)c1c(C)n(C)c2cc(-c3cccc(C(F)(F)F)c3)c(O)cc12,-33,-13%,5%,25%
C=CCc1c(C)nc2c(OC)cccc2c1Cl,-83*,7%,6%,1%
CC1(C)OC(=O)C(=CC2=NCCC2)C(=O)O1,.,.,.,0%
O=C1Nc2ccccc2/C1=C/c1cccnc1,-18,-30%,?,?
Cc1ccc(OCC(=O)N2CCC(Cc3ccccc3)CC2)c([N+](=O)[O-])n1,-74*,-17%,.,.
CCOc1cccc2cc(C(N)=O)c(=NCc3ccccc3)oc12,?,-10%,-2%,16%
COC(=O)C(NS(=O)(=O)c1cccc(S(=O)(=O)NC(C(=O)OC)c2ccccc2)c1)c1ccccc1 (stereo unspecified),11,-6%,.,.
Cc1ccc2nc(-c3ccccc3)cc(C(=O)N(C)CC(=O)Nc3ccccc3Br)c2c1,-19,-15%,?,11µM*
O=C(NC1=C(Nc2ccc(Cl)cc2)C(=O)c2ccccc2C1=O)c1ccccc1,-65*,-17%,?,?
CC(C)ON([C@@H](C(=O)NO)C(C)C)S(=O)(=O)c1ccc(-c2ccccc2)cc1,.,.,3.7µM*,5.2µM*
Cc1cccc2c1NC(=O)C21N2CCCC2C(C(=O)c2ccc3ccccc3c2)C12C(=O)Nc1ccccc12 (stereo unspecified),.,18%,.,.
OCCN1CCN(CCCN2c3ccccc3Sc3ccc(C(F)(F)F)cc32)CC1,-16,?,7.3µM*,13µM*
COc1ccc(-c2ccc(NS(=O)(=O)c3cc(C)c(C)cc3C)cc2)nn1,-77*,55%,19%[46.1 µM],.
O=C(NCc1cccc(Cl)c1)c1cc(COc2ccc3ncccc3c2)on1,?,16µM*,?,?
COc1cc(/C=C2/C(=O)c3cccc([N+](=O)[O-])c3C2=O)c(Br)cc1O,16,3.5µM*,-9%,?
CCCC(=O)NC(=S)Nc1cccc2c(O)cccc12,-99*,33%,1%[46.1 µM],0%[46.1 µM]
SMILES,HCMV inh,FMDV antiviral,LASV entry inh,MARV entry inh
Cc1cc(Cl)c(OCCOCCN2CCC(C)CC2)c(Br)c1,?,-13%,?,6.5µM*
Cc1ccc(N(C)/N=C/c2ccc(Cl)cc2Cl)nn1,-68*,49%,.,.
O=C(c1ccc(S(=O)(=O)Cc2ccccc2F)c([N+](=O)[O-])c1)N1CCCC1,-5,?,-2%,?
CCOc1ccc(Nc2nc(CC(=O)OC)cc(=O)[nH]2)cc1,27,-8%,?,3%
O=C(N/N=C/c1cc2c(cc1Br)OCO2)c1c[nH]c2ccccc12,-19,0%,.,.
Cn1ncc2c(Nc3ccc(-c4ccccc4)cc3)ncnc21,?,.,3.7µM*,2.9µM*
O=C(CN1CCC(O)(c2ccc3c(c2)OCO3)CC1)OC1CCCCC1,-4,-26%,2%,-3%
CC1CC(C)CN(CCCNC(=O)c2ccc(CS(=O)(=O)Cc3ccccc3F)o2)C1 (stereo unspecified),-73*,6%,-2%,2%
CCCc1ccc(Oc2cc(C)nc(N3CCOCC3)n2)cc1,-28,-1%,?,-19%
CCc1ccccc1NC(=S)N(CCCN(C)C)Cc1cc2cc3c(cc2[nH]c1=O)OCO3,-75*,-13%,12%,?
COc1ccc(C(=O)CSc2ccc(-c3ccccc3)nn2)cc1,-16,-26%,0%,-1%
CCN(C(=O)COC(=O)C1COc2ccccc2O1)c1c(N)n(Cc2ccccc2)c(=O)[nH]c1=O (stereo unspecified),0,-13%,.,.
CCOC(=O)c1sc(C)c2c1NC(C)(c1ccccc1)NC2=O (stereo unspecified),-24,-25%,-25%,-15%
O=C(O)CSc1cc(NS(=O)(=O)c2cccc([N+](=O)[O-])c2)c2ccccc2c1O,0,10µM*,.,.
Cc1cc(N(CCCl)CCCl)ccc1/C=N/N=C(\N)c1cnccn1,-16,19%,?,2.2µM*
c1ccc(CNc2nc(-c3cccs3)nc3ccccc23)cc1,-74*,?,4%,7%
Cc1sc2nc(SCC(=O)Nc3ccc(Cl)c(C(=O)O)c3)[nH]c(=O)c2c1C,0,-16%,?,13µM*
Nc1nc(Cl)cc(-c2ccccc2)n1,27,-3%,-3%,?
COc1cc(NC(=O)Cn2nc(C(F)(F)F)c(Br)c2C)cc([N+](=O)[O-])c1,-96*,40µM*,0%,?
Cc1ccc(C(c2ccccc2)c2c(C)[nH]c3ccccc23)s1 (stereo unspecified),-83*,-21%,4%[46.1 µM],.
CN(C(=S)NC(=O)C1CCCC1)c1ccccc1,-12,34%,.,.
OCCN1CCN(c2nc(-c3ccccc3)c3cc(Br)ccc3n2)CC1,-62*,-8%,?,?
Cc1ccc(N(CC(=O)NCCSc2ccccn2)S(C)(=O)=O)cc1,-27,6%,-16%,-11%[46.1 µM]
COc1ccc(NC(=O)c2ccco2)cc1NC(=O)COc1ccc(Cl)cc1C,-13,-19%,-1%[46.1 µM],-3%[46.1 µM]
COc1ccc(NC(=O)CCS(=O)(=O)c2ccc3nc(C)sc3c2)cc1Cl,-15,-23%,16%[46.1 µM],.
SMILES,HCMV inh,FMDV antiviral,LASV entry inh,MARV entry inh
CCCCCCCCCC[n+]1cccc2c3ccccc3ccc21,-108*,?,.,.
COc1ccc(Nc2nc(-c3cccc([N+](=O)[O-])c3)nc3ccccc23)cc1,23,40µM*,?,15µM*
CCn1c(Oc2ccccc2)nc2c1c(=O)n(C)c(=O)n2C,-60*,-7%,3%,12%
O=C(COC(=O)c1cccc(F)c1)Nc1ccc(Cl)cn1,-99*,-10%,.,.
CCn1c(COc2ccc(=O)n(-c3ccccc3)n2)nnc1SCc1ccccc1C,-65*,-20%,-16%,-20%
O=C(Nc1ccncc1)OCc1ccccc1,-16,-21%,-6%,?
